Hits are enriched below; roughly 1.3% of the tested compounds scored in any of these assays.
RAD52 inh: RAD52 (human) annealing inhibition | AID 651710 | recombinant RAD52 DNA annealing, FRET fluorescence | inhibition, % at 18.7 µM | P43351 | 360,000 compounds, 0.46% hits;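 active = every replicate showing at least 50% inhibition; inconclusive = mean inhibition at least 50% but not in every replicate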
Target sequence (P43351 whole entry, looked up): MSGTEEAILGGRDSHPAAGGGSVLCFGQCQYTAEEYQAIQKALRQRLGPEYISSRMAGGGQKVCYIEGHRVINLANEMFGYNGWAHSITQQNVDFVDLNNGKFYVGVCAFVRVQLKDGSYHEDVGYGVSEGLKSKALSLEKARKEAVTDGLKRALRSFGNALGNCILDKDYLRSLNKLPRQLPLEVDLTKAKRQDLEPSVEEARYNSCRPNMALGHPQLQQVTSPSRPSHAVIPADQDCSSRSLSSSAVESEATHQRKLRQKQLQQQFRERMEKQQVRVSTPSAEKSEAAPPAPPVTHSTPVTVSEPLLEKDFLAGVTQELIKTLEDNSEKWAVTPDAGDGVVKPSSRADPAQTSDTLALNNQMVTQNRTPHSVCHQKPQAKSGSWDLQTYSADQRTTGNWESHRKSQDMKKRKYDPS
FID counter: displaces DNA intercalator in HCV helicase counter-screen. inhibition, % at 7.9 µM. DNA fluorescent intercalator displacement, fluorescence. 290,000 compounds, 0.17% hits; in the data active = inhibition above about 37%;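 note: higher means more ethidium bromide displaced from hairpin DNA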
UBC13 inh: blocks human UBC13 polyubiquitin chain formation; TR-FRET; inhibition, % at 20 µM; 330,000 compounds, 0.47% hits; AID 485273; in the data active = inhibition above about 45%, passing the limit was not always enough; inconclusive = no clear call, values can overlap the other calls
Target sequence (P61088 whole entry, looked up): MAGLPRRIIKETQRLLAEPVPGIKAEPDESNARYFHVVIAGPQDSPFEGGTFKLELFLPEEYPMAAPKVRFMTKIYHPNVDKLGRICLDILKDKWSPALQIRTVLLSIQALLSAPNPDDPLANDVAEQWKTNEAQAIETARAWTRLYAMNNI
MIN6 prolif: inducers of beta-cell replication in MIN6 cells. MIN6 cells proliferation, ATPlite luminescence, 48 h; cells starved in 0.2% serum; 100% = growth in 10% serum. proliferation, % at 10 µM. 330,000 compounds, 0.29% hits. AID 2380;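 active = compounds whose signal lies at least 3.5 SD above the mean of all wells on their plate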
RAD54 branch: RAD54 (human) branch migration inhibition; 360,000 compounds, 0.14% hits; Q92698; AID 602329; inhibition, % at 10.4 µM; RAD54 Holliday junction branch migration, FAM/BHQ fluorescence;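 active = mean normalized replicate activity at least 40 and at least half of replicates scoring 40 or more; inconclusive = only one of the two criteria met; inactive = mean below 40 and under half of replicates reaching 40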;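 note: inhibitors cause a drop in the FAM fluorescence signal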
PREPL inhibitor: inhibitors of human prolyl oligopeptidase-like enzyme PREPL; Q4J6C6; recombinant PREPL, fluorescence polarization activity-based probe; inhibition, % at 5.96 µM; 320,000 compounds, 0.68% hits; AID 2751; in the data active = inhibition above about 43%
Casp3 counter: counter-screen for UBC13 inhibitors: human caspase-3 inhibition. shares compounds with UBC13 inh. Recombinant caspase-3, Caspase-Glo 3/7 luminescence, 60 min. inhibition, % at 20 µM. 1,400 compounds, 4% hits;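 active = mean inhibition across replicates above about 26%, limit read from the data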
UBC13 confirm: human UBC13 polyubiquitin inhibition, confirmed; shares compounds with UBC13 inh; UBC13 polyubiquitination, TR-FRET, biochemical; 1,400 compounds, 68% hits; inhibition, % at 10 µM; in the data active = inhibition above about 45%; inconclusive = no clear call, values can overlap the other calls
Large screens that a line does not name were inactive (follow-up assays come after a bar, where shown).

COc1ccc(S(=O)(=O)N2CCCC2)cc1NC(=O)c1ccccc1F	none
COC(=O)c1c(NC(=O)Cc2cccs2)sc(C)c1C	none
CS(=O)(=O)N1C[C@H](O)COC[C@H]2O[C@@H](CC(=O)NCc3ccc(-c4ccccc4)cc3)CC[C@@H]21	none (no result: FID counter, UBC13 inh, MIN6 prolif, PREPL inhibitor)
Cc1noc(C)c1NC(=O)N(C)C[C@H]1OCCCC[C@@H](C)Oc2ccc(NC(=O)c3ccncc3)cc2C(=O)N([C@@H](C)CO)C[C@@H]1C	none (no result: FID counter, UBC13 inh, MIN6 prolif, PREPL inhibitor)
Cc1ccc(OCCCC(=O)NNC(=O)c2ccccn2)cc1	UBC13 inh 56 (no result: FID counter) | Casp3 counter inactive | UBC13 confirm inactive
COc1ccc(C[C@H]2CN3C(=NC[C@@H]3Cc3ccccc3)N2CCNC(=O)c2ccc(C)c(Br)c2)cc1	UBC13 inh 88 (no result: RAD52 inh) | Casp3 counter inactive | UBC13 confirm 56
C[C@@H]1CN([C@@H](C)CO)C(=O)c2cccc(NC(=O)Nc3ccc(F)cc3)c2O[C@@H]1CN(C)Cc1ccccc1	none (no result: FID counter, UBC13 inh, MIN6 prolif, PREPL inhibitor)
COc1ccc(-c2sc3ccc(OC)cc3c2C#Cc2cncn2C)cc1	UBC13 inh 48 (no result: FID counter) | Casp3 counter inactive | UBC13 confirm inactive
CN(C)CC(=O)N[C@@H]1CC[C@@H](CCn2cc(C3CCCC3)nn2)O[C@@H]1CO	none (no result: FID counter, UBC13 inh, MIN6 prolif, PREPL inhibitor)
COc1ccccc1NS(=O)(=O)c1cccc(C(=O)N/N=C/c2c(CO)cnc(C)c2O)c1	UBC13 inh 72 (no result: FID counter) | Casp3 counter inactive | UBC13 confirm inactive
C[C@@H]1CN([C@H](C)CO)C(=O)c2cc(C#CC3CCCC3)cnc2O[C@H]1CN(C)C(=O)C1CCCCC1	none (no result: FID counter, UBC13 inh, MIN6 prolif, PREPL inhibitor)
COc1ccc(C[C@@H]2CN3C(=NC[C@@H]3C)N2C[C@H](C)NC(=O)CCC2CCCCC2)cc1	none
COc1cc2ccc3c(CCN(C)C)cc(OC)c(OC)c3c2cc1OC	none
CCN(CCCNC(=O)c1cc2c(-c3cccc(OC)c3)nn(C)c2s1)Cc1ccccc1	UBC13 inh 49 | Casp3 counter inactive | UBC13 confirm 47
C[C@@H](CN1C2=NC[C@H](Cc3ccccc3)N2C[C@H]1Cc1ccc(O)cc1)NC(=O)CCC1CCCCC1	UBC13 inh 66 | Casp3 counter inactive | UBC13 confirm inactive
C[C@@H]1CN([C@H](C)CO)C(=O)c2cc(NS(=O)(=O)c3ccc(F)cc3)ccc2O[C@@H](C)CCCCO[C@H]1CN(C)Cc1ccccc1	none (no result: FID counter, UBC13 inh, MIN6 prolif, PREPL inhibitor)
Cc1ccc(-c2ccc(C3[C@@H]4CN(C(=O)Nc5ccc(C(F)(F)F)cc5)C[C@H]3N4)cc2)cc1 (stereo not given in full)	none (no result: FID counter, UBC13 inh, MIN6 prolif, RAD54 branch, PREPL inhibitor)
COc1ccccc1NC(=O)Nc1nn(C)c2cccc(N(C)C)c12	none (no result: RAD54 branch)
CCNCc1cc(Br)c(OCC(=O)Nc2ccccc2)c(OC)c1	none (no result: RAD52 inh)
COc1ccc(C[C@H]2CN3C(=NC[C@H]3Cc3ccccc3)N2CCNC(=O)c2ccc(C)c(Br)c2)cc1	UBC13 inh 72 (no result: RAD52 inh, FID counter) | Casp3 counter inactive | UBC13 confirm 61
COc1cccc2c1NC(C(=O)O)C1CC=CC21 (stereo not given)	UBC13 inh 45 (no result: RAD52 inh, RAD54 branch) | Casp3 counter inactive | UBC13 confirm 47
CC1CCCC(NC(=O)CSc2ncnc3ccccc23)C1C (stereo not given)	UBC13 inh 46 (no result: FID counter) | Casp3 counter inactive | UBC13 confirm inactive
COC(=O)c1cc2c(ccn2-c2ccc(F)cc2)n1CC(=O)N1CCN(C(=O)c2ccco2)CC1	none (no result: RAD52 inh)
Cn1c(=O)cc(SCC(=O)NCCCN2CCN(c3ccc(F)cc3)CC2)c2ccccc21	UBC13 inh 82 (no result: RAD52 inh, RAD54 branch) | Casp3 counter inactive | UBC13 confirm inconclusive
COc1cc(OC)c2c(-c3ccccc3)cc(=O)oc2c1C(CCN1CCCCC1)c1ccc(N(C)C)cc1 (stereo not given)	UBC13 inh 51 (no result: RAD52 inh, FID counter) | Casp3 counter inactive | UBC13 confirm inactive
Cn1c(=O)cc(SCC(=O)NCc2ccc(F)cc2)c2ccccc21	none (no result: RAD54 branch)
COc1cc2sc(-c3ccccc3OC)c(-c3ccc(OCCN4CCCCC4)cc3)c2cc1OC	UBC13 inh 76 (no result: FID counter) | Casp3 counter inactive | UBC13 confirm 74
Cc1cccc(OCc2n(CC(=O)OC3CC(C)CCC3C(C)C)c3ccccc3[n+]2C)c1 (stereo not given)	UBC13 inh 59 (no result: RAD52 inh, RAD54 branch) | Casp3 counter inactive | UBC13 confirm 92
C#CCOCCOCCOCCNc1nc(N2CCN(C(=O)C([C@@H](C)O)n3cc([C@@H](N)CCCCN)nn3)CC2)nc(N2CCN(C(=O)C([C@@H](C)O)n3cc([C@@H](N)CCCCN)nn3)CC2)n1 (stereo not given in full)	UBC13 inh 80 (no result: FID counter) | Casp3 counter inactive | UBC13 confirm 61
COc1ccc(C)cc1NC(=O)c1cc(S(=O)(=O)N2CCCCC2)ccc1N1CCOCC1	UBC13 inh 65 (no result: FID counter) | Casp3 counter inactive | UBC13 confirm 51
C[C@H](CO)N1C[C@H](C)[C@@H](CN(C)Cc2ccc(Oc3ccccc3)cc2)Oc2c(NC(=O)Nc3ccccc3)cccc2C1=O	none (no result: FID counter, UBC13 inh, MIN6 prolif, PREPL inhibitor)
CC[n+]1c(/C=C/N(C)c2ccccc2)n(-c2ccccc2)c2ccc(-c3nc4ccccc4s3)cc21	FID counter 41, UBC13 inh 84 (no result: RAD52 inh) | Casp3 counter inactive | UBC13 confirm 98
COc1ccc(NC(=O)Nc2ccc3c(c2)[C@H]2C[C@@H](CC(=O)N4CCN(C)CC4)O[C@H](CO)[C@H]2O3)cc1	none (no result: FID counter, UBC13 inh, MIN6 prolif, PREPL inhibitor)
C[C@@H]1CCCCCCCCC(=O)OCCN[C@H](C)CCCCCCCCC(=O)OCCN[C@H](C)CCCCCCCCC(=O)OCCN1	UBC13 inh 63 (no result: RAD52 inh, FID counter) | Casp3 counter inactive | UBC13 confirm 51
COc1ccccc1NC(=O)c1cc(S(=O)(=O)N2CCCCCC2)ccc1F	UBC13 inh 68 | Casp3 counter inactive | UBC13 confirm 90
C[C@@H]1CCCCO[C@@H](CN(C)S(=O)(=O)c2ccccc2)[C@H](C)CN([C@@H](C)CO)C(=O)c2cc(NS(=O)(=O)c3cccs3)ccc2O1	none (no result: FID counter, UBC13 inh, MIN6 prolif, PREPL inhibitor)
CCC(C)[C@H]1CN=C(N)N1CCc1cccc2ccccc12 (stereo not given in full)	UBC13 inh 45 (no result: FID counter) | Casp3 counter inactive | UBC13 confirm 51
O=C(CN1CCN(c2ccccc2)CC1)Nc1ccc(-n2cnnn2)cc1	none
COc1ccc2c3c([nH]c2c1)[C@H](CO)N(Cc1nccs1)CC31CCN(Cc2cncnc2)CC1	none (no result: FID counter, UBC13 inh, MIN6 prolif, RAD54 branch, PREPL inhibitor)
Cc1cc(C)cc(OCC(=O)NNC(=O)c2ccccn2)c1	UBC13 inh 96 (no result: FID counter) | Casp3 counter inactive | UBC13 confirm 85
COc1cc(CNCC(C)C)cc(Br)c1OCC(=O)Nc1ccccc1	none (no result: RAD52 inh)
CC(C)NC(=O)N1[C@H](CO)[C@@H](c2ccccc2)[C@H]1CNC(=O)CN(C)C	none (no result: RAD52 inh, FID counter, UBC13 inh, MIN6 prolif, PREPL inhibitor)
CC(C)(C)c1cc(NCCCn2ccnc2)n2ncc(-c3ccccc3)c2n1	UBC13 inh 61 | Casp3 counter inactive | UBC13 confirm 55
CC1CN(S(=O)(=O)c2cccc(C(=O)N(Cc3nnc(-c4ccccc4Cl)o3)C3CC3)c2)CC(C)O1 (stereo not given)	UBC13 inh 51 (no result: FID counter) | Casp3 counter inactive | UBC13 confirm 86
Cc1ccc(S(=O)(=O)N(C)C[C@@H]2OCCCC[C@H](C)Oc3ccc(NC(=O)NC(C)C)cc3C(=O)N([C@H](C)CO)C[C@H]2C)cc1	none (no result: FID counter, UBC13 inh, MIN6 prolif, PREPL inhibitor)

High-throughput results as filed in PubChem.
